Assay outcomes from PubChem.
GRK2 inh = inhibitors of human GRK2 displacing RNA aptamer; P25098; bead flow cytometry, FAM-aptamer displacement from GRK2; inhibition of aptamer binding, % at 10 µM; 0.59% of 330,000 active;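 active = inhibition of aptamer binding above 40%, roughly 3 SD of noise, on plates passing a quality check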;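 note: median bead fluorescence of bound FAM aptamer so fluorescent compounds give negative values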
B2AR ag = activates human beta-2 adrenergic receptor causing internalization; P07550; Am2.2-beta2AR cells, FAP receptor internalization, flow cytometry; response, % (no concentration beside the values); 0.43% of 340,000 active;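 active = response above a set limit, near 3 SD of response in nonfluorescent compounds, cut at about 42% in these data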
Granule exo inh = lytic granule exocytosis inhibition | TALL-104 LAMP-1 surface exposure, flow cytometry; cells stimulated with thapsigargin and PMA | inhibition, % at 10 µM | 0.66% of 360,000 active;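 active = inhibition above about 55%, limit read from the data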
PP1 counter = counter-screen for PP5 inhibitors: inhibitors of human PP1-alpha; P62136; purified PP1alpha, OMFP fluorescence; inhibition, % at 6.7 µM; 0.9% of 320,000 active;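 active = inhibition above the mean inhibition of all tested compounds plus 3 SD, computed separately for each screening campaign, cut at about 15% in these data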
Target sequence (P62136 whole entry, looked up): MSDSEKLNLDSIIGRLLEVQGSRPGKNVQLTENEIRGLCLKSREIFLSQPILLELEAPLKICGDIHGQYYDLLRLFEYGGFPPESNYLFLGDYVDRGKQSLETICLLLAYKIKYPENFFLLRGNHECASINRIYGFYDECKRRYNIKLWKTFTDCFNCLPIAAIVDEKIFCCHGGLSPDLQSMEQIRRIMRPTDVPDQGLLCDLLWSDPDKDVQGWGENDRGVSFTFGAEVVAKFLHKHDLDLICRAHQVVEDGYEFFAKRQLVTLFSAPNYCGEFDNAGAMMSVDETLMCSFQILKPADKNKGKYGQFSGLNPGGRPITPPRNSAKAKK
NadD inh = inhibitors of Staphylococcus aureus NadD. purified NadD enzyme, colorimetric absorbance read-out. inhibition, % at 20 µM. 0.78% of 360,000 active. AID 602399; in the data active = inhibition above about 26%
GRK2 inh confirm = confirmation of human GRK2 inhibitors displacing RNA aptamer | aptamer displacement, % at 10 µM | bead-bound GRK2, FAM-aptamer displacement, flow cytometry | 4% of 2,000 active | shares compounds with GRK2 inh;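 active = aptamer displacement above 40%, near three times the noise of non-fluorescent compounds, on plates passing quality checks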;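 note: negative values mostly reflect intrinsic compound fluorescence rather than true enhancement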
FAM quench CP1 = counter-screen for GRK2 aptamer inhibitors: fluorescent aptamer quenchers; shares compounds with GRK2 inh; Carboxyfluorescein RNA aptamer on beads, flow cytometry quenching; hits give low values; fluorescence response (% of DMSO), % at 10 µM; 2,000 tested, under 10 active; AID 504580;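 active = compounds that quench the bead-bound fluorescent RNA probe, cutting fluorescence to under half of the solvent control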;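 note: counterscreen run without GRK2 so only probe quenching by compound is measured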
GRK2 CP2 = confirmation of human GRK2 inhibitors binding RNA aptamer site. bead-bound GRK2, FAM-aptamer displacement, flow cytometry. 360 tested, under 10 active. shares compounds with GRK2 inh. inhibition of aptamer binding, % at 10 µM;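 active = inhibition of aptamer binding above 40%, about triple the noise seen with nonglowing compounds, on plates passing quality control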;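 note: negative values mostly come from compounds that fluoresce themselves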
FAM quench SP = counter-screen for GRK2 binding hits: quenchers of fluorescent RNA aptamer | shares compounds with GRK2 inh | carboxyfluorescein RNA aptamer beads, flow cytometry quenching; hits give low values | fluorescence response vs DMSO, % at 10 µM | 360 tested, under 10 active;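 active = response vs DMSO under 50%, meaning signal dropped by over half, treated as fluorescence quencher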;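 note: labelled aptamer on streptavidin beads without GRK2 as a quench counter-screen; 100% = bead fluorescence of DMSO wells and lower means quenching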
The depositor's hits bear a star; . = no result given. Compounds with a hit are over-represented: about 2.9% of the library has one in this group of screens.

SMILES	GRK2 inh	B2AR ag	Granule exo inh	PP1 counter	NadD inh	GRK2 inh confirm	FAM quench CP1	others
COC(=O)c1cccc(CN2C(=O)C(C)Sc3ccc(C(C)=O)cc32)c1 (configuration not stated)	.	.	11	.	-3	.	.
Cc1cccc(Cl)c1NNC(=O)Nc1c([N+](=O)[O-])c(C)nn1C	44*	7	4	-2	-7	0	100
O=C(O)c1nn2cc(CCO)cnc2c1Cl	0	6	-6	-7	-4	.	.
CC(=O)N/N=C(\C)c1ccc2c(c1)OCCO2	72*	-6	0	-3	-1	-4	96
CN(C)S(=O)(=O)c1cccc(NC(=O)CCCSc2ccccc2)c1	0	-9	42	1	-15	.	.
Cc1c(C(=O)N2CCN(c3ccccn3)CC2)cccc1[N+](=O)[O-]	4	2	-2	-2	0	1	103
N#Cc1c(N)sc2c1CCN(CCc1ccccc1)C2	0	-20	1	5	12	.	.
Cc1ccc2nc(Cl)c(C3CC(c4cccs4)=NN3C(=O)CCC(=O)O)cc2c1 (configuration not stated)	0	-10	-12	-3	11	.	.
CCCCCC(=O)N1CC2(CC(c3cccc(NC(=O)CC(c4ccccc4)c4ccccc4)c3)=NO2)C[C@@H]1C(N)=O (some centres not stated)	0	3	11	2	10	.	.	GRK2 CP2=-19;FAM quench SP=96
O=C(O)CC1NC(=S)N(c2ccccc2)C1=O (configuration not stated)	70*	7	0	-2	-2	-1	103
Cc1ccc2cc(CN(C(=O)c3ccco3)c3ccccc3C)c(=O)[nH]c2c1	76*	-1	-4	1	6	-3	98
CC(=O)c1cccc(NC(=O)CN2C(=O)NC3(CCCCCCC3)C2=O)c1	100*	9	1	-1	-1	-31	99
O=C(CS(=O)c1ccc(C(F)(F)F)cc1[N+](=O)[O-])Oc1ccc(Cl)cc1 (configuration not stated)	3	12	9	3	-6	.	.
CCN(CC1CCCO1)C(=O)CCc1nnc(CCc2ccccc2OC)o1 (configuration not stated)	0	1	-1	-2	-1	.	.
CC(C)(C)OC(=O)[C@H](Cc1ccccc1)NC(=O)c1nc[nH]c1C(=O)N[C@@H](Cc1ccccc1)C(=O)OC(C)(C)C	4	-13	5	14	4	.	.
Cc1ccc(C(=O)Nc2cccc(C(=O)NCc3ccccc3)c2)cc1	0	1	8	4	-5	2	102
COc1ccccc1NC(=O)CCS(=O)(=O)c1ccc2c(c1)NC(=O)C(C)S2 (configuration not stated)	22	-3	-2	-6	-2	.	.	GRK2 CP2=10;FAM quench SP=97
CS(=O)(=O)Nc1ccccc1C(=O)Nc1cccc(Cl)c1	2	4	4	-6	-3	.	.
CC(=O)Nc1ccc(Nc2nc(C)c([N+](=O)[O-])c(Nc3ccc(NC(C)=O)cc3)n2)cc1	0	23	0	-1	0	.	.
O=C(NC1CCCC1)c1cccc(NC(=O)c2ccco2)c1	4	8	0	5	1	2	99
COc1cccc(C(=O)NCc2ccc(-c3nc4ccccc4s3)cc2)c1	2	-13	1	-1	3	.	.
Cc1c(NC(=O)c2n[nH]c(=O)c3ccccc23)c(=O)n(-c2ccccc2)n1C	81*	4	-2	6	-6	-1	109
CCN(CC)S(=O)(=O)c1ccc(C(=O)Nc2nnc(CSC)o2)cc1	0	2	1	8	-4	.	.
COc1ccc(C(OCC2CO2)c2ccc(OC)cc2)cc1 (configuration not stated)	1	.	.	-3	.	.	.
C=CCOc1ccc(C(=O)CC)cc1OC	93*	-7	0	-5	-7	4	100
SMILES	GRK2 inh	B2AR ag	Granule exo inh	PP1 counter	NadD inh	GRK2 inh confirm	FAM quench CP1	others
O=C(CSc1cn(CCNC(=O)c2ccccc2)c2ccccc12)NCc1ccco1	72*	0	-1	4	-1	-3	103
O=C(Nc1oc2ccccc2c(=O)c1-c1ccc(Cl)cc1)c1ccco1	0	3	-1	-7	-5	.	.
O=C(NCc1ccco1)c1nc2nc(-c3cccs3)cc(C(F)(F)F)n2n1	42*	1	0	1	-1	2	99
COc1ccc(S(=O)(=O)N2CCN(CC(=O)NCCc3cccs3)CC2)cc1	4	-5	2	-6	0	.	.
CCOC(=O)Cn1cnc2sc3c(c2c1=O)CCC3	0	-7	3	13	0	.	.
CCN1C(=O)[C@H]2[C@@H](c3ccc(-c4ccc(F)cc4)c(OC)c3)N[C@@](Cc3ccccc3)(C(=O)OC)[C@H]2C1=O	0	8	-3	.	8	.	.
c1ccc2c(c1)CSc1ccccc1N2	97*	-3	-10	1	-9	-4	97
Oc1c(Br)cc(Br)cc1/C=N/Nc1ccc(Cl)nn1	6	-9	-5	-2	13	.	.
O=C(Nc1cccc(C(F)(F)F)c1)Nc1ccc2nc([C@@H]3O[C@H](CO)[C@@H](O)[C@H](O)[C@H]3O)[nH]c2c1	.	.	20	.	0	.	.
COc1ccc(-c2cc(C(=O)Nc3ccc(OC)c(OC)c3)[nH]n2)c(C)c1	.	.	5	.	3	.	.
COc1cc2sc3cc(NCC[C@@H]4CCCN4C)ccc3c(=O)c2cc1OC	77*	22	5	.	22	.	.	GRK2 CP2=-23;FAM quench SP=97
CCC(C)(C)C1CCC2(CC1)NC(=O)N(CC(=O)NCCc1ccc(OC)c(OC)c1)C2=O (configuration not stated)	4	-3	-1	-2	-11	.	.
COc1cc(CNCc2cccs2)ccc1OCc1ccccc1	30	23	0	4	-1	-2	103
O=C(Nc1ccccc1C(=O)N1CCOCC1)c1ccc(Br)cc1	100*	-9	1	-1	2	.	.	GRK2 CP2=-14;FAM quench SP=98
OC[C@@H]1CN(CCN2CCOCC2)C[C@H](n2cnc3c(NC4CCCC4)ncnc32)O1	.	.	7	.	1	.	.
COc1ccc(Cl)cc1NC(=S)NC(=O)c1ccco1	44*	-19	-5	1	-1	.	.	GRK2 CP2=8;FAM quench SP=100
Cc1cccc(-c2cc(C(=O)Nc3sc(C)c(C)c3C(N)=O)c3ccccc3n2)c1	0	16	0	-1	19	.	.
Clc1ccc2nc(-c3ccco3)c(Cc3ccccc3)n2c1	.	.	46	.	26	.	.
